KinaseGlo FLuc: Kinase-Glo luciferase inhibition (counter-screen); Q27757; Kinase-Glo luciferase, ATP luminescence, 8 min; Potency, µM (series often up to 38.3 µM), for inactives: top-dose activity change, negative = inhibition, usual class: inhibitors; hit rate 0.28% among 200,000; AID 1379; further: on the % scale 0 is the no-effect control and ±100 the full control effect; nearly all actives have a fitted effect of over 60% in size
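Recombinant Kinase-Glo luciferase, 10 uM ATP (linear range), luciferin; imidazole pH 7.2 / KCl / MgCl2 / Tween / BSA buffer; 8 min RT; luminescence.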
NPC1 promoter act: activators of NPC1 promoter | hit rate 2.4% among 320,000 | Potency, µM (titrated, usually from 9.22 µM), without a hit: at the highest dose activation, hits mostly activators | Huh7 NPC1 promoter luciferase reporter, 24 h | AID 485313; further: % of control where 0% means no effect; nearly all actives have a fitted effect of over 60% in size
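Luciferase expression driven by the NPC1 promoter was measured in stably transfected Huh7 cells after a 24 h compound incubation, using a luciferase reagent and a luminescence read.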
FLuc counter: firefly luciferase modulation, counter-screen for miR-21 project; P08659; purified FLuc, Km substrates, luminescence inhibition; Potency, µM (top dose mostly 57.5 µM), inactives show at the top dose activity change, negative = inhibition, actives largely listed as inhibitors; hit rate 6.9% among 360,000; AID 588342;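 further: plate controls were vehicle for no effect and reference inhibitor for full effect; nearly all actives have a fitted effect of over 55% in size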
Target sequence (P08659 whole entry, looked up): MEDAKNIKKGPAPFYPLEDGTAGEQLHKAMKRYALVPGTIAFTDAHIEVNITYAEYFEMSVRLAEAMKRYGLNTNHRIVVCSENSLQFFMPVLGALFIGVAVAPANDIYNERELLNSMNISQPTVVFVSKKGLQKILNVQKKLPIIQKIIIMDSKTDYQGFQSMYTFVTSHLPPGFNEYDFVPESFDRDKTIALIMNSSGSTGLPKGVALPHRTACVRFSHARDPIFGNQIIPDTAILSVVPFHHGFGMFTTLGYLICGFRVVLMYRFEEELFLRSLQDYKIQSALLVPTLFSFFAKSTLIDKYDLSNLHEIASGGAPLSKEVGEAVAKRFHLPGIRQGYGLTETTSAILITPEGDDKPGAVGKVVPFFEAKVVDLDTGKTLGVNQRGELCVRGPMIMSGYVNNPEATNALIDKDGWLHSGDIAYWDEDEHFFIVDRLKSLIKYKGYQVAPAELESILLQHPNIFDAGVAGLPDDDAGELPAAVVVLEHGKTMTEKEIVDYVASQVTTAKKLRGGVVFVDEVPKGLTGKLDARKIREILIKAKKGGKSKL
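Purified P. pyralis luciferase, 10 nM final, with Km-level 10 uM D-luciferin and 10 uM ATP in 50 mM Tris acetate pH 7.5, 10 mM Mg acetate, 0.01% Tween-20, 0.05% BSA; 6-point qHTS titration about 60 µM downward; luminescence read.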
Rab9 prom act: activators of Rab9 promoter. Huh7 Rab9 promoter-luciferase reporter, luminescence, 24 h. Potency, µM (titrated, usually from 9.22 µM), for inactives: top-dose activation, negative = inhibition, actives largely listed as activators. hit rate 2.8% among 320,000. AID 485297; further: % of control where 0% means no effect; nearly all actives have a fitted effect of over 60% in size
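Cell-based reporter: Huh7 stable for Rab9 promoter-driven luciferase, plated in reduced-serum medium with 10% FBS at 1500 cells/well, compound-treated 24 h at 37 °C, luminescence read after 10 min reagent.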
ELG1 genotoxic: inducers of genotoxicity in HEK293T ELG1-luciferase cells; hit rate 1.3% among 330,000; Potency, µM (titrated, usually from 46 µM), inactives show at the highest dose activity change, positive = activation, actives largely listed as activators; AID 504466; HEK293T ELG1-luciferase reporter, luminescence, 16 h; further: % of control where 0% means no effect; nearly all actives have a fitted effect of over 60% in size
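Quantitative HTS format in 1536-well plates. HEK293T ELG1-luciferase reporter cells receive test compound and are incubated 16 hr at 37 °C, 5% CO2; ONE-Glo added, 30 min room temperature, then luminescence read.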
SMN2 splice up: enhancers of SMN2 splice variant expression; hit rate 2.8% among 210,000; HEK293 SMN2-luciferase splicing reporter, luminescence, 30-36 h; AID 1458; Potency, µM (titrated, usually from 46.1 µM), for the others: at the highest dose activity change, positive = activation, most hits filed as activators; further: % of control where 0% means no effect; nearly all actives have a fitted effect of over 55% in size
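qHTS luciferase splicing reporter: luminescence rises when SMN2 exon 7 is included in transfected HEK293 cells. Compound exposure lasted 30-36 h at 37C, with 4.5 mM final sodium butyrate as control, followed by a ONE-Glo read.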
An asterisk follows results filed as active; ? = inconclusive; . = not tested or not shown; [ ] = remark or other dose. Compounds with a hit are over-represented: about 7.3% of the library has one in this group of screens. The call rests on the fitted dose curve; in most records, active means well fitted curve in the direction sought with a large enough effect; inconclusive means small, poorly fitted or top-dose-only effect, or another doubt; inactive means no such curve, though single readings can be large; an effect the other way counts as inactive or inconclusive. Potency means the concentration at half of the fitted maximal effect.

SMILES | KinaseGlo FLuc | NPC1 promoter act | FLuc counter | Rab9 prom act | ELG1 genotoxic | SMN2 splice up
NS(=O)(=O)c1ccc(NC(=O)CSc2nnc(NC3CC3)s2)cc1 | . | -3% | -1% | 1% | -1% | .
O=C(Cn1nnc2ccccc21)OCc1ccccc1 | . | -6% | 21µM* | 0% | 1% | .
CCc1ccc2occ(CC(=O)Nc3c(C(=O)c4ccccc4)oc4ccccc34)c2c1 | . | . | -5% | . | . | 6%
Cc1ccc(S(=O)(=O)c2nnn(CC(=O)Nc3ccccc3C)c2N)cc1 | . | . | 2% | . | . | -9%
CCOc1ccccc1N1CCN(C(=O)CCCc2nc3ccccc3s2)CC1 | 1% | -3% | -1% | 0% | -9% | -11%
Cc1cc(C(=O)COc2ccc(Cl)cc2Br)c(C)n1C | 4% | 28% | 21µM* | ? | 10% | 7%
O=C(N/N=C\c1ccc2c(c1)OCO2)c1ccc(Cn2cc(Br)c([N+](=O)[O-])n2)o1 | -17% | 3% | 6µM* | 2% | 3% | .
Cc1c(Cl)cccc1NC(=O)CSc1nc(=O)n(Cc2ccco2)c2c1CCC2 | . | . | -16% | . | . | .
N#CCC(=O)Nc1nc(-c2ccc3c(c2)OCCO3)cs1 | 5% | ? | 7.6µM* | 3.5µM* | ? | 13µM*
Cc1ccnc2nc(C(=O)Nc3ccc4c(c3)OCO4)nn12 | 13µM* | 1.8µM* | 11µM* | 1.6µM* | 2.6µM* | 11µM*
O=C(NCCSc1c[nH]c2ccccc12)c1ccc(Cl)cc1 | . | . | -14% | . | . | -17%
CCOC(=O)COc1ccc(/C=C2/C(=O)NN(c3ccc(F)cc3)C2=O)cc1OC | . | -3% | ? | 0% | 8% | .
Cc1cc(N/N=C/c2cccc(Br)c2)nc2ccccc12 | -3% | 3.2µM* | 4.8µM* | ? | ? | 13µM*
COc1ccc(NC(=O)/C=C/c2ccc(OC)c(OC)c2)cn1 | -3% | -3% | ? | -6% | -8% | .
COc1ccc(-c2nc3sc(CCNC(=O)c4ccccc4C)c(C)n3n2)cc1 | . | . | 17µM* | . | . | .
CC1=NN(c2ccccc2)C(=O)/C1=C/c1cc(C)n(C2CC2)c1C | -1% | 11% | 2.4µM* | 14% | 8% | 7%
O=C(CCSc1ccc(Cl)cc1)c1ccco1 | . | -2% | 21µM* | -2%[1.84 µM] | -9% | .
Cc1ccc(CC(=O)O/N=C(\N)c2cccc([N+](=O)[O-])c2)cc1 | 0% | -3% | ? | 2% | 0% | -14%
COc1cccc(C(=O)Nc2ccc3[nH]ncc3c2)c1 | . | 2.8µM* | 11µM* | 3.5µM* | ? | .
N#CC1(c2ccc(NC(=O)c3ccccc3F)cc2)CCCC1 | -12% | 0.63µM* | 1.9µM* | 0.79µM* | 1.8µM* | 2.8µM*
CCCN1C(=O)S/C(=C/c2ccc(N3CCOCC3)o2)C1=O | . | 25% | ? | ? | ? | .
CC(=O)c1ccc(NS(=O)(=O)c2ccc3[nH]c(=O)[nH]c3c2)cc1 | . | . | -19% | . | . | .
O=C(Nc1ccc2c(c1)OCCO2)c1ccc(Br)o1 | ? | 1.3µM* | 2.1µM* | 1.6µM* | ? | 14µM*
COc1cccc(-n2cc(C(=O)Nc3cc(OC)c(OC)c(OC)c3)c3ccccc3c2=O)c1 | . | . | -1% | . | . | .
CC(=O)OCC(=O)Nc1ccc(SC(F)F)cc1 | -3% | -2% | ? | 5% | 0% | 21%
SMILES | KinaseGlo FLuc | NPC1 promoter act | FLuc counter | Rab9 prom act | ELG1 genotoxic | SMN2 splice up
Cc1nc2c(C(=O)NCCc3ccccc3)cnn2c(C)c1Cc1c(F)cccc1Cl | . | . | -1% | . | . | .
O=C(O)CCC(=O)Nc1cccc(C(=O)Nc2ccc(Br)cc2)c1 | 0% | -1% | 24µM* | 7% | 5% | 17%
CNS(=O)(=O)c1ccc2c3c(cccc13)C(=O)N2C | . | -4% | 0% | 3% | 18% | .
CCOC(=O)c1c(C)oc2ncnc(N3CCN(c4ccccc4)CC3)c12 | . | . | -10% | . | . | .
Cc1cccc(C(=O)Nc2cccc(C(=O)OCc3cc(=O)n4ccsc4n3)c2)c1 | . | . | -7% | . | . | .
O=C(Cc1ccccc1)N/N=C/c1cc2c(cc1Cl)OCO2 | 2% | 6% | ? | 1% | 0% | -18%
Cc1ccc(S(=O)(=O)C(CNS(=O)(=O)c2ccc(F)c(C(F)(F)F)c2)c2ccco2)cc1 (configuration not stated) | . | . | -4% | . | . | .
Cc1ccccc1CNCCCSc1nnnn1-c1ccccc1 | . | . | 0% | . | . | .
COCCCNc1ncnc2c1cnn2-c1ccc(C)cc1C | 1% | 0% | -17% | -6% | 4% | 29%
COCCNc1nnc(SCC(=O)Nc2nnc(-c3ccccc3)o2)s1 | . | -1% | 19µM* | -5% | 12% | .
O=C(Nc1ccc(OCC(=O)N2CCOCC2)cc1)c1cccc(Cl)c1 | . | 25% | 7.6µM* | 29% | 3% | .
CCN1CCN(c2cc3c(nn2)Oc2ccccc2N3C)CC1 | -2% | 29% | 17µM* | ? | ? | 16µM*
CCCc1cc2c(=O)c(-c3ccc4c(c3)OCCO4)coc2cc1OC(=O)c1ccco1 | -5% | 1.3µM* | 5.4µM* | 1.6µM* | 18% | ?
CCOC(=O)c1nc(N/N=C/c2ccccc2)sc1Br | . | 21% | 7.6µM* | 20% | 2% | .
Fc1ccc(CSc2ccc(-c3ccc4c(c3)OCO4)nn2)cc1 | 1% | 2% | ? | -4% | 13% | 7%

Compound activity: PubChem, National Center for Advancing Translational Sciences (NCATS)
